About 50,000 (12%) of roughly 420,000 compounds were called active. Not shown: some 26% with an inconclusive outcome. The sample holds actives, similar compounds and a random draw of the others, so the mix is not that of the screen. Values without a mark were called inactive. The call rests on the fitted dose curve; in most records, active means well fitted inhibition curve with a large enough effect; inconclusive means small, poorly fitted or top-dose-only effect; inactive means flat fitted curve, though single readings scatter.
Assay: qHTS for Inhibitors of human tyrosyl-DNA phosphodiesterase 1 (TDP1): qHTS in cells in presence of CPT; further: nearly all actives have a fitted effect of over 55% in size
Details: chicken DT40 Tdp1-/-;hTDP1 cells + 20 nM CPT, ATP luminescence, 48 h; series mostly up to 46.2 µM; activity change, negative = growth inhibition: at the top concentration
Summary of the method: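 Chicken DT40 Tdp1-/- cells complemented with human TDP1, 400 cells/well, exposed to compounds plus 20 nM camptothecin for at least 48 h at 37 C; viability read as ATP content by CellTiter-Glo luminescence.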
On the % scale 0 is the no-effect control and ±100 the full control effect; potency means the concentration at half of the fitted maximal effect.

Compound | activity change, negative = growth inhibition | Potency
O=c1[nH]c(/C=C/c2cccc(Br)c2)nc2ccccc12 | -19.5% | 
Oc1ccc(/C=N/Nc2ccc(C(F)(F)F)cn2)cc1O |  | 2.91 µM (active)
O=C(Nc1ccc(Cl)cc1)c1cc2nc(C3CC3)cc(C(F)(F)F)n2n1 | -14.9% | 
COc1ccc(C(CNC(=O)COc2ccc([N+](=O)[O-])cc2)N2CCCCC2)cc1 (stereo not given) | -15.2% | 
COc1ccc(/C(=N\O)c2nccc3cc(OC)c(OC)cc23)cc1OC | -17.8% | 
COc1ccc(OCCn2ccnc2C)cc1 | 4.61% | 
CN(C(=O)COC(=O)CCCc1c[nH]c2ccccc12)c1c(N)n(Cc2ccccc2)c(=O)[nH]c1=O | 7.29% | 
Cc1cc(C(=O)Cn2cnc3cc([N+](=O)[O-])ccc3c2=O)c(C)n1CC1CCCO1 (stereo not given) |  | 14.6 µM (active)
Cc1nc(Cl)cc(N/N=C/c2ccccc2)n1 | -13% | 
COc1ccccc1-c1ccnc(-n2ncc(C(=O)NCCc3ccncc3)c2C)n1 | 39.7% [at 9.04 µM] | 
CCCCNC(=O)C1(O)c2ccccc2NC(=O)N1c1ccc(Cl)cc1 (stereo not given) | 14.6% | 
O=C(CN1CCCSc2ccccc21)N1CCN(S(=O)(=O)c2cccc(F)c2)CC1 |  | 16.4 µM (active)
CC1CCCN(c2csc3ccc(F)cc3c2=O)C1 (stereo not given) | -4.58% | 
COc1ccc(C)cc1Nc1nc(-c2c(C)[nH]c3ccccc23)cs1 | -20.2% | 
COc1ccc(S(=O)(=O)NNC(=O)Nc2ccc(C)cc2)c(OC)c1 | -12.3% | 
O=C(Oc1ccc(Br)cc1C(=S)N1CCOCC1)c1cccc([N+](=O)[O-])c1 | -14.6% | 
C[C@H](C(=O)CC(=O)OC(C)(C)C)[C@H](O)c1ccc(C(F)(F)F)cc1 | -20.8% | 
CC(C)C1Cc2[nH][nH]c(=O)c2C(c2ccc(Cl)cc2)O1 (stereo not given) | -11.6% | 
OC[C@H]1O[C@@H](c2nc(-c3nc(-c4ccc(F)cc4)no3)cs2)[C@H](O)[C@@H](O)[C@H]1O | -1.35% | 
N/C(=N\OS(=O)(=O)c1cccc([N+](=O)[O-])c1)c1ccncc1 | 19.5% | 
Cc1ccc(CN(C)Cc2cc(=O)oc3cc(C)c(Cl)cc23)cc1 | -11.4% | 
O=C(CSc1ccc2nnc(-c3ccccc3)n2n1)N1CCCc2ccccc21 | 4.03% | 
CN(C)Cc1c(O)ccc2c(=O)c(-c3ccccc3Cl)coc12 | -11.2% | 
Cc1c(C(=O)NC(C)C2CC3CCC2C3)cccc1[N+](=O)[O-] (stereo not given) | -8.19% | 
Cc1ccc(C)c(NC(=O)COC(=O)CSc2ccccc2)c1 | 1.12% | 
CC(C)(C)SCCSC1=CC(=O)CC(c2ccccc2)C1 (stereo not given) | -1.27% | 
Cc1ccc2c(cnn2C(=O)CCC(=O)NC2CCCC2)c1 | 0.0617% | 

Compound | activity change, negative = growth inhibition | Potency
CCC/C=C(\CCC)C(NC(=O)Cc1ccccc1)c1ccc(C(=O)OC)cc1 (stereo not given) |  | 18.4 µM (active)
O=C(NNC1=C(C(=O)C(F)(F)F)CCC1)c1ccncc1 |  | 1.64 µM (active)
CN1CCN(C(=O)c2ccc(-c3ccc(Br)cc3)o2)CC1 | -29.6% | 
Cc1cccn2cc(-c3cccc(S(=O)(=O)N4CCCCC4)c3)nc12 | -24% | 
COc1cc(-c2noc(C3CCCN(S(=O)(=O)c4cccc(Cl)c4)C3)n2)cc(OC)c1OC (stereo not given) |  | 12.6 µM (active)
O=C(CCNS(=O)(=O)c1ccccc1)NCCSc1ccc(Br)cc1 | -23% | 
CC(C)CCn1c(CN(C)Cc2ccccc2)nc2c1c(=O)n(C)c(=O)n2C |  | 6.51 µM (active)
COc1ccc(C2C3=C(OC(C)=O)c4ccccc4C3=Nc3c2c(=O)n(C)c(=O)n3C)cc1 (stereo not given) | -17.3% | 
Cn1c(=O)[nH]c2c(c(C(=O)O)nn2C)c1=O | 25.9% | 
Cc1cccc2cc(CN(C(=O)c3cccs3)c3ccccc3)c(=O)[nH]c12 |  | inactive
COc1ccc(C(=O)NC(=S)Nc2ccccc2N2CCN(S(C)(=O)=O)CC2)cc1OC |  | 12.6 µM (active)
CC(=O)N1CCCc2cc(S(=O)(=O)N3CCC(C(=O)NC4CCCCC4)CC3)ccc21 | 6.44% | 
CCOc1ccc(CCNC(=O)COC(=O)C2CCN(S(=O)(=O)c3ccccc3)CC2)cc1OCC | 1.91% | 
CCn1cc(C(=O)N(C)Cc2ccccc2)c(=O)c2cc(S(=O)(=O)N3CCCCCC3)ccc21 | 2.57% | 
CC1=C(C)CC(C(=O)NNC(=O)c2ccccc2O)C(C(=O)O)C1 (stereo not given) |  | 18.4 µM (active)
COc1ccc(C(CNC(=O)c2cccnc2SC)N2CCOCC2)cc1 (stereo not given) | -20.3% | 
Cc1nn(C(C)(C)C)c(OC(=O)CC(C)C)c1S(=O)(=O)c1ccccc1 | -23.6% | 
CC(C)C[C@H](NC(=O)N1CC(=O)Nc2ccccc21)C(=O)N[C@H](Cc1ccccc1)C(=O)O | 14.6% | 
COc1cc(OC)cc(C(=O)NCCSCc2ccc(Cl)cc2)c1 | -3.77% | 
CC1CN(C(=O)COC(=O)c2cccc(NS(=O)(=O)c3ccccc3)c2)CC(C)O1 (stereo not given) | -2.2% | 
Cc1cccc(N2CCN(S(=O)(=O)c3ccc(-c4cc(C)no4)s3)CC2C)c1 (stereo not given) | 5.36% | 
O=C(NCCCNc1ccc([N+](=O)[O-])cc1Cl)c1ccccc1F | 6.04% | 
COc1ccccc1NC(=O)CSc1nnc(CNC(=O)c2ccccc2F)o1 | 12% | 
NC(=O)C1CC(=O)N(c2ccc(OCC(=O)NCc3ccccc3)cc2)C1 (stereo not given) | 2.53% | 
O=S(=O)(Nc1cc(Cl)ccc1N1CCOCC1)c1ccccc1Cl | -20.2% | 
CC(C)(C)CN1CCNC(=O)C1CC(=O)NC1Cc2ccccc2C1 (stereo not given) | 1.17% | 
C=CCn1c(=NC(=O)c2cccs2)sc2cc(NC(C)=O)ccc21 |  | 13 µM (active)

Compound | activity change, negative = growth inhibition | Potency
Cc1ccc2nc3c(cc(C(=O)NC4CCCCC4)c(=N)n3C(C)C)c(=O)n2c1 | 6.44% | 
CC(=O)N(O)CCCCCNC(=O)CCC(=O)N(O)CCCCCNC(=O)CCC(=O)N(O)CCCCCNC(=O)CCC(=O)O | 18.6% | 
CCOc1ccc(S(=O)(=O)NCCCn2ccnc2)cc1NC(C)=O | 4.07% | 
COC1=CCC2([N+](=O)[O-])CN(CC(=O)O)CC1([N+](=O)[O-])C2 (stereo not given) | -15.2% | 
CC(=O)c1c(-c2ccccc2)c2ccccc2[nH]c1=O | 14.5% | 
CCCS(=O)(=O)N1CCCC(C(=O)N2CCN(c3ccccc3)CC2)C1 (stereo not given) | -5.02% | 
Cc1ccc(S(=O)(=O)N2CCN(C)CC2)cc1C(=O)NC1CCCCC1 | -7.5% | 
CC1CCCC(NC(=O)COC(=O)c2ccccc2C(=O)N(C)C2CCCCC2)C1C (stereo not given) |  | 23.1 µM (active)
COc1ccc(-c2nn(CC(=O)NC3CCCC3)c3c2cnc2ccc(F)cc23)cc1 | -6.97% | 
CCC1(CC)NC(=O)N(Cc2nc3ccccc3s2)C1=O | 8.86% | 
CCn1c(SCc2cc(=O)n3ccsc3n2)nc2ccccc21 | -1.26% | 
CC(=O)N1CCc2cc(S(=O)(=O)NC3CCCCC3)ccc21 | -29.4% | 
CC(=O)c1ccc(S(=O)(=O)NC2CC(=O)N(c3ccc4c(c3)OCCO4)C2)cc1 (stereo not given) | -2.96% | 
COc1ccc(CNC(=O)COC(=O)c2sccc2C)cc1OC | -16.2% | 
CCOc1cccc(C(=O)Nc2nnc(-c3cccs3)s2)c1 | 2.99% | 
NC(=O)COc1ccccc1C(=O)NC12CC3CC(CC(C3)C1)C2 | 23.2% | 
COc1ccc(Cc2nc3ccc(C(=O)N4CCC(N(C)C)C4)cc3o2)cc1 (stereo not given) | 11.1% | 
Cc1ccc(C)c(NC(CC(=O)c2ccccc2)C(=O)OCC(=O)c2cccs2)c1 (stereo not given) |  | 18.4 µM (active)
CC(=O)OC(COc1ccc(F)cc1)Cn1cnc2ccccc21 (stereo not given) | -18.6% | 
O=C(Nc1ccc(Cl)cc1)Nc1ccc(C(=O)N2CCOCC2)cc1 | -16.9% | 
CN1c2ccc(C=O)c3c(C=O)ccc(c23)N(C)C1(C)C |  | 20.6 µM (active)
CCc1ccc(C2C(C#N)=C(N)Oc3n[nH]c(CC(=O)OC)c32)cc1 (stereo not given) | -24.6% | 
CC(C)(CNC(=O)CNC(=O)C1CCCCC1)N1CCOCC1 | 13% | 
COc1ccc(C(=O)CC(=O)c2ccc(C)cc2)c(O)c1 |  | 4.61 µM (active)
CCn1cc(C(=O)NCC(=O)NC(C)(C)CO)c(=O)c2cc3c(cc21)OCO3 | 14.7% | 
Cc1ccccc1OCC(O)CN1CCN(c2ccccn2)CC1 (stereo not given) | 2.2% | 
COc1ccc(CN2CCCC(C(=O)N3CCCCC3)C2)cc1 (stereo not given) | 0.895% | 

Compound | activity change, negative = growth inhibition | Potency
O=C(NCc1ccncc1)C(=O)NCC1OCCN1S(=O)(=O)c1ccc(Br)cc1 (stereo not given) | -13.7% | 
COc1cccc(-c2cc3nc4c(c(N5CCC6(CC5)OCCO6)n3n2)CCCC4)c1 |  | 23.1 µM (active)
O=C(N/N=C/c1ccc(OCc2ccccc2)cc1)c1ccc(O)cc1 | -0.604% | 
CCC(C)N1CC(=O)N2Cc3[nH]c4ccccc4c3C[C@H]2C1=O (stereo not given in full) | -2.41% | 
CCn1c2ccccc2c2cc(NC(=O)CNC)ccc21 | 1.65% | 
Cc1c(C(=O)NNC(=O)c2ccncc2)oc2ccccc12 | 22.9% | 
Cc1ccc(S(=O)(=O)NN=C2CC(C)(C)CC(=O)C2(C)C)cc1 | 13.2% | 
CC(C)c1ccc(NC(=O)C2CCCN(S(=O)(=O)c3cccnc3)C2)cc1 (stereo not given) |  | 16.4 µM (active)
Cc1ccc(C)c(N2C(=O)N(Cc3c(F)cccc3Cl)c3ccccc3S2(=O)=O)c1 |  | 18.4 µM (active)
Cc1cc(Nc2ccc(C(=O)N3CCCCC3)cc2)c2cccc(C)c2n1 | -29.6% | 
CC1CCCC(N2CCN(C(=O)c3ccc(F)cc3)CC2)C1 (stereo not given) | 3% | 
COc1ccc(/C=C(/CC(=O)Nc2ccc(C)cc2)c2nc3ccccc3s2)cc1 | 12.5% | 
CCOc1ccc(NC(=O)CSc2nncn2C)cc1 | 0.635% | 
CC(C)C[C@H](NC(=O)C1CCC(CNC(=O)[C@@H]2CCCN2C(=O)OC(C)(C)C)CC1)C(=O)O (stereo not given in full) | 29.8% | 
Cc1cc(C)n2c(NCc3ccccc3)c(CC(C)C)nc2n1 |  | 14.6 µM (active)
CC(=O)NCC(=O)N1CCC(n2nccc2NC(=O)CCCc2ccccc2)CC1 | -1.7% | 
CSc1nc(-c2ccccc2)nc(C(Cl)Cl)n1 |  | 1.16 µM (active)
COc1cc2c(cc1OC)C(/C=C/c1ccco1)=NCC2 |  | 23.1 µM (active)
c1ccc(-n2cccc2)c(N2CCCCC2)c1 | -16.6% | 
CN(C)c1ccc(/C=N\S(=O)(=O)c2ccccc2)cc1 | -8.74% | 
Cc1ccc2oc3c(c(=O)c2c1)C(c1ccc(O)cc1)N(Cc1ccc2c(c1)OCO2)C3=O (stereo not given) |  | 14.6 µM (active)
Cc1ccc(NC(=O)C2CC2c2ccccc2)cc1 (stereo not given) | -15.6% | 
COc1cc(C(=O)N2CCOC23CCN(Cc2ccccc2)CC3)cc(OC)c1OC | -4.78% | 
N#CC1(C#N)C(C(=O)C23CC4CC(CC(C4)C2)C3)C12CCOCC2 (stereo not given) | -6.84% | 
